Assay outcomes as filed in PubChem.
TEAD-YAP inh = TEAD-YAP interaction inhibition; HEK-TIYL cells, TEAD-Gal4/YAP UAS-luciferase luminescence; inhibition, % at 9.12 µM; 640,000 tested, 1.4% active; AID 1259422; in the data active means inhibition above about 32%;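 further: 0% = median of test compound wells and 100% = reference inhibitor wells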
GPR151 activ = human GPR151 activation; activation, % at 11.2 µM; PathHunter beta-arrestin GPR151 cells, luminescence; AID 1508602; Q8TDV0; 650,000 tested, 1% active; in the data active means activation above about 4.9%;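 further: 0% = median of compound wells and 100% = cells with positive control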
Target sequence (Q8TDV0 whole entry, looked up): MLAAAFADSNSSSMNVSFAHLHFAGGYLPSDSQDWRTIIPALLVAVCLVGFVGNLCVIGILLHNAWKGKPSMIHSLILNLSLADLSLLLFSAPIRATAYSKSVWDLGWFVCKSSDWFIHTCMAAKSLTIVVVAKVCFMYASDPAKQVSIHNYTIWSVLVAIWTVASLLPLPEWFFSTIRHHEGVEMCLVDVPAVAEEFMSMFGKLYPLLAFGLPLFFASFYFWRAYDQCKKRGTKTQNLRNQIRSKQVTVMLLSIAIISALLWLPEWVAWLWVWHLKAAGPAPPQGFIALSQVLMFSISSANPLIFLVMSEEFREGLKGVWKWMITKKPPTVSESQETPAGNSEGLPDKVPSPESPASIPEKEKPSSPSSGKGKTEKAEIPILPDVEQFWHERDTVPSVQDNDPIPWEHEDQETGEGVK
FBW7 act = activators of human E3 ligase FBW7 | Q969H0 | 650,000 tested, 0.13% active | normalized activity (activation), % at 26.1 µM | AlphaScreen FBW7–phospho-cyclin E peptide binding, activator screen; in the data active means normalized activity above about 1.9%;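 further: purified mutant Fbw7 with reduced substrate affinity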
MITF inh = blocks human microphthalmia-associated transcription factor; AID 1259374; O75030; AlphaScreen MITF homodimerization, bead proximity signal; inhibition, % at 2.6 µM; 650,000 tested, 0.91% active; in the data active means inhibition above about 50%;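 further: 0% = vehicle wells with protein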
MITF confirm = confirmation of human MITF inhibitors; shares compounds with MITF inh; AlphaScreen MITF homodimerization, biotin/His-MITF beads; inhibition, % at 2.6 µM; 4,700 tested, 16% active;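 active means inhibition above a cutoff derived from the DMSO control wells, cut at about 28% in these data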;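 further: 0% = MITF dimer wells with DMSO only; inhibitors lower the bead chemiluminescence by keeping MITF from dimerizing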
AS interf DR = optically interferes with AlphaScreen signal in dose response; shares compounds with MITF inh; IC50, µM; 480 tested, 6% active; AlphaScreen optical interference counterscreen, cell-free; AID 1259373; call rule not given here
AS interf ctr = counter-screen: compounds optically interfering with AlphaScreen; inhibition, % at 2.6 µM; 4,700 tested, 7.6% active; shares compounds with MITF inh; AID 1259376; LysRS AlphaScreen counterscreen, signal interference, triplicate;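 active means inhibition above a cutoff derived from the DMSO control wells, cut at about 30% in these data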
The depositor's hits bear a star; x = not tested or not shown. A selection: hits, their analogues and other compounds. The true share with any hit is near 3.5%.

SMILES	TEAD-YAP inh	GPR151 activ	FBW7 act	MITF inh	MITF confirm	AS interf ctr	others
O=C1N[C@@H](CC2CCCCC2)C(=O)N2C[C@@H](NCc3cnn(-c4ccccc4F)c3)C[C@@H]12	-17	-1	0	-1	x	x
O=C(O)CN(CCN(CC(=O)O)CC(=O)O)CC(=O)O	1	-1	0	18	x	x
CN(CCc1ccccn1)Cc1ccccc1F	-1	0	0	79*	2	19
COC(=O)c1cc(C)sc1NC(=O)C1CCCCC1C(=O)O (centres undefined)	1	0	0	4	x	x
CCC(C)N1CCN(CC2CC=CCC2)CC1 (centres undefined)	-1	0	0	62*	17	17
CCOc1cc(CN2CCN(Cc3ccccc3[N+](=O)[O-])CC2)ccc1OC	-7	-1	0	71*	-5	1
O=C(OCCCC(=O)N1CCOCC1)c1cc(-c2ccco2)nc2ccccc12	-7	-1	0	73*	77*	4	AS interf DR=>6.6
CCCN1C(=O)/C(=C/c2ccc(C)o2)SC1=S	0	5	0	-3	x	x
CCOc1cc(CN2CCN(Cc3ccc(CC)cc3)CC2)ccc1OC	1	0	0	59*	5	-9
Cc1cc(N)c(O)c2ncccc12	6	0	0	81*	104*	101*
S=C(Nc1ccc(Cl)cc1)N(Cc1ccccc1)Cc1cccs1	5	1	0	8	x	x
COc1cc(CN2CCN(Cc3ccco3)CC2)cc(OC)c1	3	1	0	83*	4	20
CSc1ccc(/C=N/OCC(=O)N2CCN(c3ccccc3)CC2)cc1	2	0	0	-3	x	x
COc1ccc(/C=C2\N=C(c3ccc(C(C)(C)C)cc3)OC2=O)cc1	-9	1	0	-4	x	x
CSCCC(NS(=O)(=O)c1ccc2ccccc2c1)C(=O)NCCc1ccccn1 (centres undefined)	-4	0	1	23	x	x
O=C(NC(=S)Nc1ccc2[nH]c(=O)[nH]c2c1)c1ccccc1Cl	-9	0	0	99*	-10	-3
COc1cc2ccc(=O)oc2cc1O	7	-1	0	2	x	x
CCN(CC)C(=O)CSc1nc2c(sc(=S)n2-c2ccccc2)c(=O)n1-c1ccccc1	-4	-1	0	2	x	x
COc1cccc(C(c2sc3nc(C)nn3c2O)N2CCC(C(N)=O)CC2)c1 (centres undefined)	6	0	0	-1	x	x
CC(C)(C)n1ncc2c(=O)n(Cc3cccc(F)c3)cnc21	7	1	0	54*	14	18
Cc1c(Cl)cccc1NC(=O)C1CCN(C(=O)Cc2ccccc2)CC1	4	0	0	-1	x	x
O=C(CCl)Nc1ncc(Cc2ccccc2)s1	-4	0	1	-11	x	x
Cc1cc(F)ccc1NC(=O)CSc1ccsc1[N+](=O)[O-]	6	1	0	14	x	x
O=C(c1ccc(F)cc1)N1CCN(Cc2ccccc2[N+](=O)[O-])CC1	5	3	0	55*	-14	-5
O=C(CCn1nnc2ccccc21)N/N=C/c1cc(Cl)cc(Br)c1O	25	0	0	27	x	x
SMILES	TEAD-YAP inh	GPR151 activ	FBW7 act	MITF inh	MITF confirm	AS interf ctr	others
COc1ccc(OC)c(CN2CCN(Cc3ccc(C(F)(F)F)cc3)CC2)c1	-5	0	0	78*	10	21
O=C(Cc1ccccc1)Nc1ccc(Nc2ccc(-n3cccn3)nn2)cc1	-28	2	0	60*	17	21
Cc1ccc(NC(=O)COC(=O)c2cc[n+]([O-])cc2)cc1C	-18	3	0	77*	-5	-7
CCOC(=O)c1cnc2ccccc2c1Nc1cccc(OC)c1	-12	3	0	73*	-3	-4
COc1cc2[nH]c(=S)nc(Nc3ccc(C(C)=O)cc3)c2cc1OC	7	1	0	-3	x	x
Cc1c(NC(=O)c2cc3ccccc3o2)cccc1-c1nc2cccnc2s1	-28	-1	0	3	x	x
CN(C)CCCNc1ncnc2sccc12	-7	0	0	73*	2	11
NS(=O)(=O)c1ccc(CNc2ccc3ncc(-c4cccc(C(=O)O)c4)n3n2)cc1	0	1	0	69*	9	11
O=C(c1cccnc1)N1CCN(Cc2cccc(Oc3ccccc3)c2)CC1	10	-1	0	70*	-5	3
O=C(CSc1ccc(-c2ccccn2)nn1)Nc1ccccc1F	0	-5	0	52*	56*	88*
COc1ccc(Br)cc1CN1CCCC(C(=O)N2CCCCC2)C1 (centres undefined)	6	0	0	84*	9	19
Cc1cc(OCCOCCN2CCN(C)CC2)cc(C)c1Cl	3	-2	0	62*	14	15
Cc1cccc(-n2ncc3c(N4CCC(C)CC4)ncnc32)c1	24	2	0	-7	x	x
COC(=O)c1c(NC(=O)c2ccc([N+](=O)[O-])o2)sc(Cc2ccc3c(c2)OCO3)c1C	2	2	0	55*	47*	15	AS interf DR=>6.4
N#C/C(=C\c1ccc(-c2cccc([N+](=O)[O-])c2)o1)C(N)=O	8	1	0	7	x	x
O=S(=O)(Cc1ccccc1)N1CCN(C2CCN(Cc3ccccc3)CC2)CC1	-10	0	0	65*	-7	0
COc1ccc(/C(N)=N/OC(=O)c2ccc(C)cc2Cl)cc1	-15	0	0	3	x	x
CN(C)C1(CNCC(=O)Nc2ccc(F)cc2)CCCCC1	3	0	0	80*	-11	-2
Cn1cccc1CN1CCN(Cc2ccco2)CC1	-10	1	0	69*	2	10
CC1(C)C2CC=C(COCC(O)CNCc3cccnc3)C1C2 (centres undefined)	2	3	0	62*	9	13
CCCN1CCC(NCCc2ccc(Cl)cc2)CC1	5	0	0	51*	0	1
COc1ccc(Cn2c(SCC(=O)O)nc3ccsc3c2=O)cc1	-4	3	0	-1	x	x
Cc1nc2ccc(N)cc2c(=O)n1CC(=O)Nc1ccccc1	2	-1	0	25	x	x
Cc1ccc(S(=O)(=O)N2CCN(CCC#N)CC2)cc1	5	3	0	62*	-5	2
COc1ccc(-c2cc(NCCc3ccc(O)cc3)ncn2)cn1	-13	2	0	-8	x	x
